The assay is described as follows: cell-free HIV fusion peptide-binding blockers – biochemical, uHTS, fluorescence dequenching, primary screen (AID 1986). The note with it: 30 min, stronger effect = higher value.
[1] abbreviates: measured here: repeat confirmation average inhibition, at 18.6 µM.

These results are taken from PubChem BioAssay AID1986 (Sanford-Burnham Center for Chemical Genomics, 2009).

The campaign covered roughly 290,000 compounds. About 890 (0.31%) were called active. No stated cut-off is given here; in the data, active means inhibition mostly above about 52% (no sharp cut-off); inactive means mostly below about 76%. The full list was thinned out, with actives kept by preference.

In the case of `Cc1ccc(C)c(N2C(=N)S/C(=C\c3ccc(-c4ccccc4C(=O)O)o3)C2=O)c1`, the inhibition (in general, the drop in the measured response relative to a control, in per cent) (at 20 µM) was 52.1% (inactive) and the inhibition under setting [1] is 18.9%.
As for `Cc1ccc(S(=O)(=O)Nc2ccccc2C(=O)Nc2nc(-c3ccc(F)cc3)cs2)cc1`, for the setting “at 20 µM”, the inhibition was 65.5% (active).
In the case of `C/C(C/C(C)=C1/SC(=S)NC1=O)=C1\SC(=S)NC1=O`, the inhibition (at 20 µM) is 69.5% (active).
For the compound `COc1cc2c(cc1OC)-c1cc3ccc4c(c3c[n+]1CC2)OCO4`, the inhibition (at 20 µM) is 120% (active) and the inhibition under setting [1] is 70.7%.
The matching figures for `CC(=O)N1C(=O)/C(=C2\SC(=S)N(NS(=O)(=O)c3ccc(C)cc3)C2=O)c2ccccc21`: 55.6% (inactive) and -0.3%.
The matching figures for `CCN(CC)Cc1c(O)ccc2c1O/C(=C\C=C\c1ccccc1)C2=O`: 116% (active) and 143%.
Regarding `Cc1ccc(-c2csc3ncnc(SCC(=O)O)c23)cc1`, for the setting “at 20 µM”, the inhibition was 0.9% (inactive).
Same read-out and setting: with `COc1ccccc1-c1ccc(/C=C2/C=C(C)OC2=O)o1` the figure was 48.6% (inactive).
In the case of `Cn1c(=O)oc2cc(S(=O)(=O)N3CCCC(C(=O)N4CCc5ccccc5C4)C3)ccc21` (configuration not stated), the inhibition (at 20 µM) is 2.2% (inactive).
Still for that read-out and setting: with `CCC1(c2ccccc2)NC(=O)N(CC(=O)Nc2ccccc2N2CCCCC2)C1=O` (configuration not stated) the figure was 2.6% (inactive); with `C#CCn1c(-c2cccs2)nc2ccccc21`, 0% (inactive); with `COc1ccc(-c2cc(C(F)(F)F)c(C#N)c(SCC(=O)O)n2)cc1`, 2.9% (inactive).
Regarding `COCC1CCN(C(=O)c2cc(COc3ccc(C)c(C)c3)on2)C1` (configuration not stated), the inhibition (at 20 µM) is 0.9% (inactive).
The same measure, in the same setting: with `CCOc1ccc2nc(NC(=O)CSc3ccccc3)sc2c1` the figure was 2.6% (inactive).
On to `CCCCN(C)CCNC(=O)c1ccc(Cn2c(=S)[nH]c3ccc(Br)cc3c2=O)cc1`, for which the inhibition (at 20 µM) is -3.1% (inactive).
In the case of `CC(=O)Nc1ccc(C(=O)/C=C/c2ccco2)cc1`, for the setting “at 20 µM”, the inhibition was 36% (inactive).
On the same count and under the same terms, with `CCc1ccc(/C=C/c2c[nH]c3ccccc23)[n+](CC)c1` the figure was 2.5% (inactive).
For `COC(=O)CCCC1=CC2=CC(=O)C(C)(OC(=O)C3CCCC3)C(=O)C2=CO1` (configuration not stated), the inhibition was 52.5% (inactive) (at 20 µM) and 24.7% under setting [1].
As for `COC(=O)c1c(C(=O)NCc2ccccc2)ncn1CC(O)COc1ccccc1` (configuration not stated), the inhibition (at 20 µM) is -0.4% (inactive).
Same read-out and setting: with `CCCOc1ccc2c(CC)cc(=O)oc2c1C` the figure was -0.2% (inactive).
Regarding `O=C(Nc1ccccc1)OC1C2CCC1C(N1CCCCC1)CC2` (configuration not stated), the inhibition (at 20 µM) was 1.6% (inactive).
In the case of `Cc1ccc(N=C2NC(=O)/C(=C/C=C/c3ccco3)S2)cc1`, the inhibition is 52.6% (inactive) (at 20 µM) and 1.5% under setting [1].
As for `COc1ccc2c(CC(=O)Nc3ncc(C)s3)coc2c1`, for the setting “at 20 µM”, the inhibition was 1.1% (inactive).
In the case of `O=C(/C=C\c1ccco1)c1ccc(NC(=O)c2ccco2)cc1`, the inhibition runs as follows: (at 20 µM) 58.2% (inactive); under setting [1], 3%.
For `Cc1cc(C)c2nc(-c3cccnc3)cc(C(=O)Nc3ccc(S(=O)(=O)Nc4onc(C)c4C)cc3)c2c1`, where the note is “at 20 µM”, the inhibition was 57% (active).
As for `COc1ccc(OC)c(/C=N/NC(=O)CNC(=O)c2cccc3ccccc23)c1`, the inhibition (at 20 µM) is -1.3% (inactive).
The same measure, in the same setting: with `Cc1ccc(/C=C2\SC(=S)N(C3CCS(=O)(=O)C3)C2=O)o1` (configuration not stated) the figure was 25.1% (inactive).
The same measure, in the same setting: with `CCOCCCNC(=O)c1cc2c(=O)n3cccc(C)c3nc2s1` the figure was -1.3% (inactive); with `O=C(Nc1nnc(-c2ccco2)s1)C1CC1`, 0.3% (inactive); with `Cc1cc(Sc2nc(N)ncc2[N+](=O)[O-])ncn1`, -1.5% (inactive).
Same read-out and setting: with `Cc1ccc2c(nc3s/c(=C/c4cccs4)c(=O)n32)c1C` the figure was -1.1% (inactive); with `COCCSc1nnc(NC(=O)c2ccc(NC(=O)C(C)C)cc2)s1`, 1.5% (inactive); with `Cc1cc2nc(/C(C#N)=C\c3ccc(-c4ccccc4C(=O)O)o3)[nH]c2cc1C`, 135% (inactive).
In the case of `Cc1ccc(-c2onc3ccc(C=O)cc23)cc1`, the inhibition (at 20 µM) is -0.6% (inactive).
Consider `COc1cc(/C=C2\C(=O)ON=C2c2ccccc2)cc(OC)c1OC`, for which the inhibition (at 20 µM) is 1.4% (inactive).
For `CC1=CC2=NC(=O)/C(=C\c3ccc(-c4ccc(Cl)cc4)o3)C(=N)N2O1`, for the setting “at 20 µM”, the inhibition was 13.2% (inactive).
Turning to `N#C/C(=C\c1ccc(N2CCOCC2)o1)C(=O)N1CCOCC1`, the inhibition (at 20 µM) is 53.5% (active) and the inhibition under setting [1] was found to be 83.9%.
`Cc1ccc2c(nc3s/c(=C\c4ccc(-c5ccccc5C(=O)O)o4)c(=O)n32)c1C`: the inhibition was 88% (active) (at 20 µM) and 121% under setting [1].
In the case of `CCCn1nc([N+](=O)[O-])c(C(C#N)c2nc3ccccc3s2)c(Cl)c1=O` (configuration not stated), the inhibition (at 20 µM) was 52.4% (inactive) and the inhibition under setting [1] was 39.3%.
In the case of `CC(C)CC1=NN2C(=N)/C(=C\c3coc4ccccc4c3=O)C(=O)N=C2S1`, for the setting “at 20 µM”, the inhibition was 148% (inactive).
For `CCOc1ccc(C2C(C(=O)c3ccc(C)o3)=C(O)C(=O)N2Cc2cccnc2)cc1` (configuration not stated), for the setting “at 20 µM”, the inhibition was -3.1% (inactive).
On to `O=C(/C=C/c1c[nH]c2ccccc12)c1ccccc1`, for which, for the setting “at 20 µM”, the inhibition is -2.9% (inactive).
